Assay results taken from the OligoGym collection.

Tests used:
Assay in all cases: pooled miR-30 sensor sort-seq; sequence = guide strand
Conditions in all cases: shRNA
[1] = molecular target: KIF26A
[2] = molecular target: KIR2DL5B
[3] = molecular target: KIF2C
[4] = molecular target: KIF25
Further: reference of the scale not given here.

TAGCTTGTCGAGAAGCAGGGCA
sensor-assay potency score (higher = more potent) [1]: -0.503

AACTACTTGAAGAGTTTCCTGT
sensor-assay potency score (higher = more potent) [2]: 0.126

TTTGTCTGCTAGCCTGCTCTTC
sensor-assay potency score (higher = more potent) [3]: -1.15

TAACTTCGCATCGCCTCCGAGG
sensor-assay potency score (higher = more potent) [4]: -1.63

TTATTGTAAACTTCCACTATGG
sensor-assay potency score (higher = more potent) [4]: -0.569

TTTGTCTGTGTGAAAACGCAGT
sensor-assay potency score (higher = more potent) [2]: -0.271

ACAAGCAGTGGGTCACTCGGGT
sensor-assay potency score (higher = more potent) [2]: -0.672

TACTGGTAGACGTGCAGCGTGA
sensor-assay potency score (higher = more potent) [1]: -1.25

AGAATCACCAGTAACTTCGCAT
sensor-assay potency score (higher = more potent) [4]: -0.565

TACACCTTGATCTCGAACGGCT
sensor-assay potency score (higher = more potent) [1]: -0.449

TTGTAAACTTCCACTATGGAGA
sensor-assay potency score (higher = more potent) [4]: -0.609

TCAAACTCATCATTGATGCTGC
sensor-assay potency score (higher = more potent) [1]: 0.23

TTCAAAGATTGTCTGTACCAGT
sensor-assay potency score (higher = more potent) [3]: -0.672

TGAACCTGTAGACAACTTCATT
sensor-assay potency score (higher = more potent) [3]: -1.25

TCATCGATCTCGTACACCTTGA
sensor-assay potency score (higher = more potent) [1]: -0.779

AACCTCTGTCCGTCCATCCTTG
sensor-assay potency score (higher = more potent) [4]: -0.841

TCGCTTGAGCTCCACCAGCTTC
sensor-assay potency score (higher = more potent) [1]: -1.81

TAACACAAACATTGTACCCATC
sensor-assay potency score (higher = more potent) [4]: -0.837

TATGTGTCTTGCCACTTCCTGT
sensor-assay potency score (higher = more potent) [3]: -0.789

TATAGCTCTTTCCGCTGCCCGT
sensor-assay potency score (higher = more potent) [4]: -1.1

TTGATCATCAGAGTCCTCCCTG
sensor-assay potency score (higher = more potent) [2]: 0.731

TTCTGTTTCCATTTGAATCAAC
sensor-assay potency score (higher = more potent) [3]: -0.604

TTCTCCAAGTTCACAGTCCTTA
sensor-assay potency score (higher = more potent) [3]: -0.384

TTTCTTGGCCAATTCTTGCTTA
sensor-assay potency score (higher = more potent) [3]: 0.0812

TGTGCTGCTTCTACCTTGCTGG
sensor-assay potency score (higher = more potent) [1]: -0.279

TACATGTCAAATGAGCTCCTGG
sensor-assay potency score (higher = more potent) [2]: -0.149

TTGAGCTCCACCAGCTTCGTGT
sensor-assay potency score (higher = more potent) [1]: -0.457

TAATTCCTAAGTCACTCTGTGG
sensor-assay potency score (higher = more potent) [4]: -1.49

TTGCTGTATGATCTCCTTGAGC
sensor-assay potency score (higher = more potent) [3]: -1.21

TTGAAGAGTTTCCTGTGACAGA
sensor-assay potency score (higher = more potent) [2]: -0.517

TCGAAGGCAAACATCTTGGGAA
sensor-assay potency score (higher = more potent) [1]: 0.12

TAACACAGACACATATTCTGTG
sensor-assay potency score (higher = more potent) [3]: 0.393

ACAAACATTGTACCCATCCAAG
sensor-assay potency score (higher = more potent) [4]: -1.74

TTCTTGGGGGACTTGAGGCTGC
sensor-assay potency score (higher = more potent) [1]: -0.669

TTGTACAGACTGAAGATGGTAA
sensor-assay potency score (higher = more potent) [2]: -0.188

TTGCTCTTCCATCTCCTCGCTG
sensor-assay potency score (higher = more potent) [3]: -0.535
